# Experimental data taken from the supplement of paper PMC10849652.
# The full data set covers some 7,900 targets. This sample favours those with a hit. About 0.6% of all pairs of compound and target were hits.
# Compound: C1COCCN1CCN2C3=CC=CC=C3N=C2NC(=O)C4=CC(=CC=C4)[N+](=O)[O-] [IRAK-1-4 Inhibitor I]
# Assay: log2 fold change, soluble protein after heating vs DMSO (PISA); higher = thermal stabilisation; K562 cells, 10 uM, 30 min; active = over 0.2 and 3.5 SD of the protein, either way, in both replicates (recomputed)
# In short: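 K562 cells at 2×10^6 cells/mL were exposed to 10 μM compound for 30 min, then aliquots were heated for 3 min across 48°C-58°C, pooled, and extracted in PBS containing 0.5% NP-40 at 4°C. The supernatant after 21,000xg for 90 min was taken as soluble protein and measured by TMTpro 16plex LC-MS/MS with channel sums equalised. Thermal stability is reported relative to control samples, with values from duplicates. Fold changes are given on a log2 scale.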
# UniProt Q86T03, sequence (Q86T03 whole entry, looked up): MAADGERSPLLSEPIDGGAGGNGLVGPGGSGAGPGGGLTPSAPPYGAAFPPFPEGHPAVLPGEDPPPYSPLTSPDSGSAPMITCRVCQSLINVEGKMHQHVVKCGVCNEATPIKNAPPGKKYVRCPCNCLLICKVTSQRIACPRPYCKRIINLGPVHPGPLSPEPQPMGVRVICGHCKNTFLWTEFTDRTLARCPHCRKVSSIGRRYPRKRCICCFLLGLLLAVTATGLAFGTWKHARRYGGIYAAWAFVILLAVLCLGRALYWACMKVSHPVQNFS
# UniProt O15162, sequence (O15162 whole entry, looked up): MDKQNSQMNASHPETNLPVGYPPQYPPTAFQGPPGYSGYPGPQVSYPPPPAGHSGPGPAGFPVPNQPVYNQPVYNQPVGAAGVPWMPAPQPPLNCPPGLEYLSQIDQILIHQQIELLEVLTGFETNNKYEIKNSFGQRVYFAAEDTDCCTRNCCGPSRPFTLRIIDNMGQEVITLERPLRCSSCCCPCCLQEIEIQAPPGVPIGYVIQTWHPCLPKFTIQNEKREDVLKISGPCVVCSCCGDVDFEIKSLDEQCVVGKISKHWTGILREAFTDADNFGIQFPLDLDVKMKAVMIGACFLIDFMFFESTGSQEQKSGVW
# UniProt Q8NCC3, sequence (Q8NCC3 whole entry, looked up): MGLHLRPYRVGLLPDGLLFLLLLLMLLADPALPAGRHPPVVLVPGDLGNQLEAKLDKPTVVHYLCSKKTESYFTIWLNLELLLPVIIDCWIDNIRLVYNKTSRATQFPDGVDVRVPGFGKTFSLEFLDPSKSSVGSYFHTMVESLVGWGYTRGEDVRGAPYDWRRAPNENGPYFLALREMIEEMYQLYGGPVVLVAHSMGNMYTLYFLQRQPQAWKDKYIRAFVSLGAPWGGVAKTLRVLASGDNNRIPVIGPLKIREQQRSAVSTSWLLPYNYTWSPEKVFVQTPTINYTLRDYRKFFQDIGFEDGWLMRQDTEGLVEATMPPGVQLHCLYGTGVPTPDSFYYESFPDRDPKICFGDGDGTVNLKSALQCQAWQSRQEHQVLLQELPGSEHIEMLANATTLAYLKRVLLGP
# UniProt P13861, sequence (P13861 whole entry, looked up): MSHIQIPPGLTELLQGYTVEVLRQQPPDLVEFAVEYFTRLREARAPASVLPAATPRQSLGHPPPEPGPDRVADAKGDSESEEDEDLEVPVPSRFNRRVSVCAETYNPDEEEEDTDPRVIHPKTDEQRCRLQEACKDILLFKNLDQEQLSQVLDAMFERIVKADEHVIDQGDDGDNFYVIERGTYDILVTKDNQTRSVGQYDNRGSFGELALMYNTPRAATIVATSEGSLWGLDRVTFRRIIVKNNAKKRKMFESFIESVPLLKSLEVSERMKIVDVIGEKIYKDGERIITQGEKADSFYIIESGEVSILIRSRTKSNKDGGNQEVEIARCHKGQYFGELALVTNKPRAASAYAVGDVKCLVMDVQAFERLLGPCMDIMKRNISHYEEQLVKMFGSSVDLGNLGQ
# UniProt Q9Y5Y5, sequence (Q9Y5Y5 whole entry, looked up): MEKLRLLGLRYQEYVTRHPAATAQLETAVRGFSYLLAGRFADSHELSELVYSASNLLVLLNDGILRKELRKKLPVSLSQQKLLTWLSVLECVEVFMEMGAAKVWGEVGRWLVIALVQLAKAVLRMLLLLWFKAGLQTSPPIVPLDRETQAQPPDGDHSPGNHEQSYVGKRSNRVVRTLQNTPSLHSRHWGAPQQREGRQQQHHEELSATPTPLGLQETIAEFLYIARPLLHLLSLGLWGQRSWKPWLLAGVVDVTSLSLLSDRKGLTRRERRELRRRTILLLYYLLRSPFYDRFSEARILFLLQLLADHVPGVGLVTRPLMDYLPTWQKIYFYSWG
# UniProt Q9Y5K3, sequence (Q9Y5K3 whole entry, looked up): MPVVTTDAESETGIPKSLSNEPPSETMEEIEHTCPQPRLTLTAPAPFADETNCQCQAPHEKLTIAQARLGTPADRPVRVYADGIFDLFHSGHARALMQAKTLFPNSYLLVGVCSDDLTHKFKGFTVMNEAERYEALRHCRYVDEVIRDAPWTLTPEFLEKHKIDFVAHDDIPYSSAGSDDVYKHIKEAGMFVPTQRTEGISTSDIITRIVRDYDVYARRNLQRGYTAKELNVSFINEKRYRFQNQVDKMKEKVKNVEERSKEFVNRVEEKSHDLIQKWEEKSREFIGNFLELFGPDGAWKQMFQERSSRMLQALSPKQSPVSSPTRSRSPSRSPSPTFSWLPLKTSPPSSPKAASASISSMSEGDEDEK
# UniProt P48426, sequence (P48426 whole entry, looked up): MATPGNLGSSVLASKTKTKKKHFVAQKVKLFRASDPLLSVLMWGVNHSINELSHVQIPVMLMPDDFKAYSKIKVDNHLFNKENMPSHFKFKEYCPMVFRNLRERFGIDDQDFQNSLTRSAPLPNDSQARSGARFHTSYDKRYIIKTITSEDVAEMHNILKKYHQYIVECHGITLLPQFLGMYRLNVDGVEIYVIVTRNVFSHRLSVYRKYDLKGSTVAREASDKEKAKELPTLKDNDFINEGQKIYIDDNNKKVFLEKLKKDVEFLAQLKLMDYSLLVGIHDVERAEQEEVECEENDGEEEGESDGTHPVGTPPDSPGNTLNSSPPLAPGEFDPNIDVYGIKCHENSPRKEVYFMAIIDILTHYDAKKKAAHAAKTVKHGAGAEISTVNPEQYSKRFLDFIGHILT
# UniProt P05423, sequence (P05423 whole entry, looked up): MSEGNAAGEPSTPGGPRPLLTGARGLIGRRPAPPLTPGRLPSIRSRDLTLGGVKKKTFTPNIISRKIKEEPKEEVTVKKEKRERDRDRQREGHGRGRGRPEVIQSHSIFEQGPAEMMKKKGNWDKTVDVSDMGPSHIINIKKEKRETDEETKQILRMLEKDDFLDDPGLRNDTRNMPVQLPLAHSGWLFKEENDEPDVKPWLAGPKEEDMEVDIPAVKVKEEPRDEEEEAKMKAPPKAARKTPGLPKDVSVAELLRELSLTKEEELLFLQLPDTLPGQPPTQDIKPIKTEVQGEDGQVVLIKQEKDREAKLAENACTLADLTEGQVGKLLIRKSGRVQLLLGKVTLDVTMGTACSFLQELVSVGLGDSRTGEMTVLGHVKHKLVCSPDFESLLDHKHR
# UniProt P15735, sequence (P15735 whole entry, looked up): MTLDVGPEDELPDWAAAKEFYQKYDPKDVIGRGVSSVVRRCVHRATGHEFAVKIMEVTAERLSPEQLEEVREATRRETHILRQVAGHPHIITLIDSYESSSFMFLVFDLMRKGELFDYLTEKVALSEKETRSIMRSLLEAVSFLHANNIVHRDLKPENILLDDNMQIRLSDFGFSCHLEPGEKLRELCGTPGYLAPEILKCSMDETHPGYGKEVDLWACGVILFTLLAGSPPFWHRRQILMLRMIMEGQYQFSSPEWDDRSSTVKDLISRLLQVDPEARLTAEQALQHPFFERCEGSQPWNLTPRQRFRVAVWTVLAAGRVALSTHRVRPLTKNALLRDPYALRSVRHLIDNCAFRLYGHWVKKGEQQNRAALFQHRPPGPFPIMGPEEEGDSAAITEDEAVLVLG
# UniProt Q9UNM6, sequence (Q9UNM6 whole entry, looked up): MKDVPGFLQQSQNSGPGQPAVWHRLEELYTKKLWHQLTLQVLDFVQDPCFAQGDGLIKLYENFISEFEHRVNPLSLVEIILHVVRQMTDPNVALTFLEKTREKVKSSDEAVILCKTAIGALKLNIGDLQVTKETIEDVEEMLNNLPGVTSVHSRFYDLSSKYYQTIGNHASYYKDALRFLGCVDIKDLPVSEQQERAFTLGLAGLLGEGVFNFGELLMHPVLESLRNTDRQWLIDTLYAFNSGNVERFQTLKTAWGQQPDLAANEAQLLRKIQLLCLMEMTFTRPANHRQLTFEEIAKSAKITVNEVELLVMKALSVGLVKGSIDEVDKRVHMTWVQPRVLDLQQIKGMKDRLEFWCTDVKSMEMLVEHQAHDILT
# UniProt P49642, sequence (P49642 whole entry, looked up): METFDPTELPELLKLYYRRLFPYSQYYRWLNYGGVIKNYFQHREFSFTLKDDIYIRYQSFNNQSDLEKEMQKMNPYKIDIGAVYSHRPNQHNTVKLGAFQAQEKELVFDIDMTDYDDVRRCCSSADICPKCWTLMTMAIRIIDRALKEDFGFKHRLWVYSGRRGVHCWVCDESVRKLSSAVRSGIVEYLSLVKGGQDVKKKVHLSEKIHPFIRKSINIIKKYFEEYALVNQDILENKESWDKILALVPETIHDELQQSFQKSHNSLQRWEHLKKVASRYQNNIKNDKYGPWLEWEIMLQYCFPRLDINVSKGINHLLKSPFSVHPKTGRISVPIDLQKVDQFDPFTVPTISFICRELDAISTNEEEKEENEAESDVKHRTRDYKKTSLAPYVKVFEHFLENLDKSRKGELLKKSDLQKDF
# UniProt O95997, sequence (O95997 whole entry, looked up): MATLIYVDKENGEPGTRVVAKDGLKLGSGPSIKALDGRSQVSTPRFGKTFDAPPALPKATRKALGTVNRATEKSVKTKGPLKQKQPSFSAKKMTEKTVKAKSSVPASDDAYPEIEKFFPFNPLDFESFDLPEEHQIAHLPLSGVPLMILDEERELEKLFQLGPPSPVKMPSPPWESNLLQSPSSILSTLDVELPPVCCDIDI
row,Target,log2 fold change
1,PTTG1 (UniProt O95997),-0.026 (inactive)
2,PEX16 isoform 2 (UniProt Q9Y5Y5),-0.068 (inactive)
3,PCYT1B (UniProt Q9Y5K3),0.014 (inactive)
4,PSMD13 (UniProt Q9UNM6),-0.048 (inactive)
5,PIP4P1 isoform 2 (UniProt Q86T03),-0.011 (inactive)
6,PIP4K2A (UniProt P48426),0.115 (inactive)
7,PRIM1 (UniProt P49642),-0.066 (inactive)
8,PRKAR2A (UniProt P13861),0.006 (inactive)
9,PLSCR1 (UniProt O15162),-0.003 (inactive)
10,PHKG2 (UniProt P15735),-0.034 (inactive)
11,POLR3D (UniProt P05423),-0.017 (inactive)
12,PDE4DIP isoform 4 (UniProt Q5VU43),-0.006 (inactive)
13,PLA2G15 (UniProt Q8NCC3),0.071 (inactive)
